Reference: article PMC8222333, “AsCas12a ultra nuclease facilitates the rapid generation of therapeutic cell medicines”

B1: TCCT (dsDNA)
DNA 1: GCTATCTAGTGCTCAGTACGCACTGTCCTAGGAAACTTCTGGCAGGACCAGGTCATGAGATCGGAAGAGCACACGTCTGAACTCCAGTCA
DNA 2: TGACTGGAGTTCAGACGTGTGCTCTTCCGATCTCATGACCTGGTCCTGCCAGAAGTTTCCTAGGACAGTGCGTACTGAGCACTAGATAGC
RNA: AAUUUCUACUCUUGUAGAUAGGAAACUUCUGGCAGGACC
B2: TCGA (dsDNA)
DNA 1: GCTATCTAGTGCTCAGTACGCACTGTCGAAGGAAACTTCTGGCAGGACCAGGTCATGAGATCGGAAGAGCACACGTCTGAACTCCAGTCA
DNA 2: TGACTGGAGTTCAGACGTGTGCTCTTCCGATCTCATGACCTGGTCCTGCCAGAAGTTTCCTTCGACAGTGCGTACTGAGCACTAGATAGC
RNA: AAUUUCUACUCUUGUAGAUAGGAAACUUCUGGCAGGACC
B3: TCGC (dsDNA)
DNA 1: GCTATCTAGTGCTCAGTACGCACTGTCGCAGGAAACTTCTGGCAGGACCAGGTCATGAGATCGGAAGAGCACACGTCTGAACTCCAGTCA
DNA 2: TGACTGGAGTTCAGACGTGTGCTCTTCCGATCTCATGACCTGGTCCTGCCAGAAGTTTCCTGCGACAGTGCGTACTGAGCACTAGATAGC
RNA: AAUUUCUACUCUUGUAGAUAGGAAACUUCUGGCAGGACC
B4: TCGT (dsDNA)
DNA 1: GCTATCTAGTGCTCAGTACGCACTGTCGTAGGAAACTTCTGGCAGGACCAGGTCATGAGATCGGAAGAGCACACGTCTGAACTCCAGTCA
DNA 2: TGACTGGAGTTCAGACGTGTGCTCTTCCGATCTCATGACCTGGTCCTGCCAGAAGTTTCCTACGACAGTGCGTACTGAGCACTAGATAGC
RNA: AAUUUCUACUCUUGUAGAUAGGAAACUUCUGGCAGGACC
B5: TCTT (dsDNA)
DNA 1: GCTATCTAGTGCTCAGTACGCACTGTCTTAGGAAACTTCTGGCAGGACCAGGTCATGAGATCGGAAGAGCACACGTCTGAACTCCAGTCA
DNA 2: TGACTGGAGTTCAGACGTGTGCTCTTCCGATCTCATGACCTGGTCCTGCCAGAAGTTTCCTAAGACAGTGCGTACTGAGCACTAGATAGC
RNA: AAUUUCUACUCUUGUAGAUAGGAAACUUCUGGCAGGACC
B6: TGAA (dsDNA)
DNA 1: GCTATCTAGTGCTCAGTACGCACTGTGAAAGGAAACTTCTGGCAGGACCAGGTCATGAGATCGGAAGAGCACACGTCTGAACTCCAGTCA
DNA 2: TGACTGGAGTTCAGACGTGTGCTCTTCCGATCTCATGACCTGGTCCTGCCAGAAGTTTCCTTTCACAGTGCGTACTGAGCACTAGATAGC
RNA: AAUUUCUACUCUUGUAGAUAGGAAACUUCUGGCAGGACC
B7: TGGA (dsDNA)
DNA 1: GCTATCTAGTGCTCAGTACGCACTGTGGAAGGAAACTTCTGGCAGGACCAGGTCATGAGATCGGAAGAGCACACGTCTGAACTCCAGTCA
DNA 2: TGACTGGAGTTCAGACGTGTGCTCTTCCGATCTCATGACCTGGTCCTGCCAGAAGTTTCCTTCCACAGTGCGTACTGAGCACTAGATAGC
RNA: AAUUUCUACUCUUGUAGAUAGGAAACUUCUGGCAGGACC
B8: TGGT (dsDNA)
DNA 1: GCTATCTAGTGCTCAGTACGCACTGTGGTAGGAAACTTCTGGCAGGACCAGGTCATGAGATCGGAAGAGCACACGTCTGAACTCCAGTCA
DNA 2: TGACTGGAGTTCAGACGTGTGCTCTTCCGATCTCATGACCTGGTCCTGCCAGAAGTTTCCTACCACAGTGCGTACTGAGCACTAGATAGC
RNA: AAUUUCUACUCUUGUAGAUAGGAAACUUCUGGCAGGACC

target: dAsCas12a Ultra (Acidaminococcus sp., UniProt U2UMQ6 1-1307, M537R;F870L;D908A;E993A;D1235A); experiment: Spec-seq (native PAGE EMSA with sequencing of bound and unbound); 25 mM Tris-HCl pH 7.4, 150 mM KCl, 5 mM MgCl2, 10% glycerol, 1 mM DTT, 40 ng/uL salmon sperm DNA; 400 nM Cas12a, 480 nM crRNA, 50 nM library, 37 C 1 h; native PAGE at room temperature; high values mean tight binding; details: protein: recombinant

Binder | binding signal [lnKA]
B1 | -8.78
B2 | -8.77
B3 | -7.42
B4 | -8.83
B5 | -6.94
B6 | -8.9
B7 | -8
B8 | -8.76

target: dAsCas12a E174R (Acidaminococcus sp., UniProt U2UMQ6 1-1307, E174R;D908A;E993A;D1235A); experiment: as above; details: protein: recombinant;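 also: relative affinity from the bound to unbound sequence frequency ratio in Spec-seq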

Binder | binding signal [lnKA]
B1 | -8.39
B2 | -8.54
B3 | -7.83
B4 | -8.58
B5 | -6.26

target: dAsCas12a S542R (Acidaminococcus sp., UniProt U2UMQ6 1-1307, S542R;D908A;E993A;D1235A); experiment: as above; details: protein: recombinant;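 also: relative affinity from the bound to unbound sequence frequency ratio in Spec-seq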

Binder | binding signal [lnKA]
B1 | -5.43
B2 | -7.61
B3 | -7.58
B4 | -8.35
B5 | -7.22
B6 | -8.33
B7 | -7.85
B8 | -8.26

target: d-enCas12a (Acidaminococcus sp., UniProt U2UMQ6 1-1307, E174R;S542R;K548R;D908A;E993A;D1235A); experiment: as above; details: protein: recombinant

Binder | binding signal [lnKA]
B1 | -3.98
B2 | -5.86
B3 | -5.36
B4 | -5.85
B5 | -5.44
B6 | -5.68
B7 | -5.44
B8 | -5.72

target: d-enCas12a-Ultra (Acidaminococcus sp., UniProt U2UMQ6 1-1307, E174R;S542R;K548R;M537R;F870L;D908A;E993A;D1235A); experiment: as above; details: protein: recombinant;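 also: relative affinity from the bound to unbound sequence frequency ratio in Spec-seq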

Binder | binding signal [lnKA]
B1 | -0.951
B2 | -3.33
B3 | -2.95
B4 | -3.4
B5 | -2.4
B6 | -3.27
B7 | -3.27
B8 | -3.36
